Compound activity as filed in PubChem BioAssay.
This is a sample that favours compounds with a hit; in the whole collection about 5.5% have one here.
CtBP-E1A inh: inhibitors of CtBP/E1A interaction. AlphaScreen GST-E1A/His-CtBP binding, 1536-well; active compounds read low. activity change, % (no concentration beside the values). 340,000 compounds, 0.49% hits. AID 651724; in the data active = activity change below about -65%; inconclusive = mostly about -30% to -63%; also: % is scaled to controls: 0 for no effect and ±100 for the full control effect
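Protein mix (5X: 125 nM each GST-E1A, His-CtBP) was incubated with pinned compound 2 h at 37 deg C in dark, in 50 mM Tris pH 8.0 buffer with 300 mM NaCl. Glutathione donor and nickel acceptor beads followed; AlphaScreen signal read after 1 h.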
CBFb RUNX1 block: blocks binding between human CBF-beta and RUNX1; Q01196+Q13951; AlphaScreen CBFb-His/RUNX1-biotin binding, biochemical; Potency, µM (titrated, usually from 59.8 µM), without a hit: top-dose activity, negative = inhibition, usual class: inhibitors; 230,000 tested, under 10 active; also: % of control where 0% means no effect
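Inhibition was taken as any reduction in AlphaScreen signal from the CBF-beta–RUNX1 pair (His and biotin tags, 30 nM each), measured after compound (15 min) and bead (90 min) incubations at room temperature.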
RORgamma inh: ROR gamma (mouse) transcription inhibition. 310,000 compounds, 5.4% hits. Drosophila S2 Gal4-RORgamma UAS-luciferase reporter, 20 h. Potency, µM (series often up to 53.6 µM), inactives show at the highest dose activity change, negative = inhibition, hits mostly inhibitors; also: potency is read from the fitted curve at half-maximal effect; % is scaled to controls: 0 for no effect and ±100 for the full control effect; nearly all actives have a fitted effect of over 60% in size
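Compounds are pin-transferred onto Drosophila Schneider cells expressing a copper-inducible Gal4–ROR gamma transactivation domain fusion. After 1 hr, copper sulfate is added to 700 uM final; luciferase is read 20 hr later.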
VP16 counter: inhibits Gal4-VP16 luciferase reporter, ROR gamma counter-screen; Drosophila S2 Gal4-VP16 UAS-luciferase, luminescence, 20 h; AID 2546; 310,000 compounds, 3.5% hits; Potency, µM (doses to about 53.6 µM), for inactives: top-dose activity, negative = inhibition, actives largely listed as inhibitors;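 also: Gal4-VP16 expression switched on by copper sulfate through the metallothionein promoter; potency is read from the fitted curve at half-maximal effect; % is scaled to controls: 0 for no effect and ±100 for the full control effect; nearly all actives have a fitted effect of over 50% in size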
MBNL1 CUG block: inhibitors of human MBNL1 binding to CUG repeat RNA. Q9NR56. TR-FRET MBNL1-His/biotin-(CUG)12 binding, 665/545 ratio. Potency, µM (titrated, usually from 57.5 µM), without a hit: at the top dose activity change, negative = inhibition, actives largely listed as inhibitors. 280,000 compounds, 0.036% hits. AID 2675; active = well fitted inhibition curve with a large enough effect in the signal ratio, with a control signal flat, not every such curve was filed as active; inconclusive = small, poorly fitted or top-dose-only effect, or effect the other way, or a change in a side signal; inactive = no such curve, though single readings can be large or run the other way; the % refers to the signal ratio; also: potency is read from the fitted curve at half-maximal effect; % is scaled to controls: 0 for no effect and ±100 for the full control effect
Target sequence (Q9NR56 whole entry, looked up): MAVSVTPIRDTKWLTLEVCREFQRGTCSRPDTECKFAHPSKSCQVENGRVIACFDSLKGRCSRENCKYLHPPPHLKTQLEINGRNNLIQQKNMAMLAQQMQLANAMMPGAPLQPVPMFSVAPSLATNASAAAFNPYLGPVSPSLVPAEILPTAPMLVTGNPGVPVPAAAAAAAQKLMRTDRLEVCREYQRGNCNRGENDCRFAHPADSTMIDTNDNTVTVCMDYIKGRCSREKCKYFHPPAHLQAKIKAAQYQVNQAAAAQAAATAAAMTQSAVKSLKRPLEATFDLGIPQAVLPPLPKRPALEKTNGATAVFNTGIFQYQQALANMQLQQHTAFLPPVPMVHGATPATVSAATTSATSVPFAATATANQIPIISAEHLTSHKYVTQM
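Compounds (final 92 nM to 58 uM) are added to His-tagged MBNL1 and biotin-(CUG)12, then terbium anti-His antibody and streptavidin-XL665 (5 nM final). After 60 min at room temperature, the 665/545 nm ratio is read.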
Six1-Eya2 blk: blocks human Six1 binding to Eya2; activity change, % (concentration not given with the values); Q15475+O00167; AlphaScreen GST-Six1/His-Eya2 binding, biochemical; active compounds read low; 360,000 compounds, 0.56% hits; in the data active = activity change below about -65%; inconclusive = mostly about -30% to -63%; also: % is scaled to controls: 0 for no effect and ±100 for the full control effect
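GST-Six1 + His-Eya2 (5X stock: 250/500 nM); Tris pH 8.0, 300 mM NaCl, 0.05% BSA, 0.02% Tween 20; GSH donor/Ni acceptor beads; 1 h 37 °C dark; AlphaScreen readout.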
* marks the source's active call; other numbers are inactive results; ? = inconclusive; / = no result shown; [ ] = remark or other dose. Unless noted, calls follow the shape of the dose curve; as a rule, active = well fitted curve in the direction sought with a large enough effect; inconclusive = small, poorly fitted or top-dose-only effect, or another doubt; inactive = no such curve, though single readings can be large; an effect the other way counts as inactive or inconclusive.

SMILES	CtBP-E1A inh	CBFb RUNX1 block	RORgamma inh	VP16 counter	MBNL1 CUG block	Six1-Eya2 blk
CCCN1C2CCCC1CC(NC(=O)c1ccc(OC)cc1)C2 (stereo unspecified)	-8	/	-3%[1.91 µM]	2%	1%	4
CCCNC(=S)Nc1ccc(CC(=O)OC)cc1	-2	3%	-40%	7%	2%	8
C/C(=N\O)c1c(O)cc(-c2ccccc2)n(-c2ccccc2)c1=O	6	3%	?	0%	10%	3
CCOC(=O)c1nn(-c2ccccc2)c(=O)c2c(N)scc12	15	-3%	6%	4%	?	60
Cc1cc(C(C)(C)C)ccc1OCCN(C)C	1	11%	-23%	-2%	3%	14
NC(=S)N/N=C1\CC(n2nnnc2-c2ccccc2Cl)C2COC1O2 (stereo unspecified)	-3	-1%	11µM*	?	-6%	-1
CC1CCN(c2nc(/C=C/c3ccccc3)nc3ccccc23)CC1	0	14%	16µM*	?	?	29
COC(=O)c1cc(CNC(=O)CCCSc2ccccc2)ccc1OC	-10	/	17%	11%	-8%	7
S=C(Nc1cccnc1)NC1CCCCCCC1	0	4%	?	22µM*	/	2
COc1ccc(-c2cn(-c3ccc(C)c(Cl)c3)c(=S)[nH]2)cc1OC	0	/	?	10µM*	60%	-8
O=C(N/N=C\c1cccs1)c1sccc1-n1cccc1	-28	-15%	1.3µM*	?	?	-10
CCOC(=O)c1nnn(-c2nonc2N)c1CSc1nnc(N)s1	2	13%	-2%	5%	-16%	-7
CCC1=NN(C(=O)c2ccccc2Br)C(O)(c2ccc(Br)cc2)C1 (stereo unspecified)	/	?	8.9µM*	?	-8%	7
CC(=O)n1cc(/C=N/NC(=O)c2sc(C)nc2C)c2ccccc21	?	-3%	14µM*	?	?	-17
O=C(/C=C/c1ccc(Cl)cc1)NC(=S)Nc1ccc(N2CCOCC2)c(Cl)c1	1	-10%	?	5.6µM*	-12%	-1
Cc1cc(C(=O)NNC(=S)NCC(C)C)no1	5	0%	7.9µM*	-24%	4%	-2
O=NN(C(=O)NC1CCC(C(=O)O)CC1)C1CCC(C(=O)O)CC1 (stereo unspecified)	2	/	/	/	/	7
COc1ccccc1C(=O)NC(=S)NNC(=O)c1sc2ccccc2c1Cl	5	-3%	3%	-10%	?	2
CCc1ccc(OCC(=O)OCC(=O)NCCNC(=O)COC(=O)COc2ccc(CC)cc2)cc1	5	/	-24%	4%	1%	12
CCCCNC(=O)[C@H]1C[C@H]1[C@@H](O)[C@H](CO)NC(=O)[C@H](Cc1ccccc1)NC(=O)OC(C)(C)C	6	/	-7%	2%	-2%	1
COc1ccccc1/C=C\C=N\n1c(C2CCCCC2)n[nH]c1=S	-5	?	2.2µM*	?	1%	-17
CSS(=O)(=O)c1cccc2cccnc12	-70*	2%	?	?	0%	?
COCCNc1nnc(SCC(=O)Nc2sc3c(c2C(=O)c2ccccc2)CCCC3)s1	?	-4%	16µM*	?	7%	?
O=C(c1ccc(Cn2cc(Br)cn2)o1)N1N=C(C(F)F)CC1(O)C(F)F (stereo unspecified)	-2	-3%	11µM*	-18%	-4%	0
Cc1nc(N)sc1C(=O)N/N=C/c1ccc([N+](=O)[O-])cc1	13	25%	9%	9%	14%	17
SMILES	CtBP-E1A inh	CBFb RUNX1 block	RORgamma inh	VP16 counter	MBNL1 CUG block	Six1-Eya2 blk
O=C(NNC(=O)c1cc(-c2cccc(Br)c2)nc2ccccc12)c1csc(N2CCOCC2)n1	-1	/	/	/	/	-13
C=CCn1c(SCC(=O)NC2CCCC2)nnc1-c1ccccn1	-2	/	5.6µM*	-4%	-10%	4
COc1cccc(-c2nc(-c3cccs3)no2)c1	40	24%	13µM*	?	-5%	27
COc1ccc(NC(=O)C2CC(=O)N/C(=N/NC(=O)c3ccc(Cl)cc3)S2)cc1 (stereo unspecified)	-11	-5%	1.3µM*	-27%	/	-20
Cc1ccc(C=Nc2ccccc2C(N)=O)o1	22	-1%	?	20µM*	0%	24
CN(C(=S)Nc1ccc(F)cc1)C(c1ccccc1)c1ccccc1	6	/	11µM*	?	-1%	2
CCOc1ccc(S(=O)(=O)N2CCOCC2)cc1NC(=O)Cc1c(F)cccc1Cl	0	/	/	/	/	-6
CCCCn1nnnc1C1(C)CCC(=O)N1Cc1cccnc1 (stereo unspecified)	5	/	/	/	/	8
Cc1nnc(SCC(=O)Nc2nccs2)o1	-73*	/	-11%	1%	-7%	?
S=c1[nH]c2cc(-c3ccccc3)ccc2o1	2	17%	10µM*	13µM*	4%	11
COCc1cc(=O)[nH]c(-c2csc(C)n2)n1	-14	-3%	-15%	0%	/	-24
COc1ccc(CNC(=O)CCCCCNc2nc(=S)[nH]c3ccccc23)cc1	?	-1%	?	-3%	11%	?
COc1cc(OC)cc(C(=O)NCCCNC(=O)c2cccnc2)c1	4	/	-26%	-1%	0%	0
CC(Sc1ncccn1)C(=O)NNC(=O)c1cccc(Cl)c1 (stereo unspecified)	-7	/	/	/	/	8
COC(=O)c1ccc(NS(=O)(=O)c2ccc(S(=O)(=O)N3CCOCC3)cc2)cc1	5	/	/	/	/	3
CCOC(=O)CSc1cccc2cccnc12	-92*	?	?	10µM*	17%	-89*
Cc1cccc(-c2n[nH]c(=S)n2/N=C/c2ccco2)c1	1	-16%	8.9µM*	?	1%	1
O=C(NNc1nc(=O)c2cccnc2s1)c1ccccc1O	-15	?	0.05µM*	-90%	18%	?
Cc1ccc(NC(=O)c2csc(-c3ccccc3)c2C)cc1	6	1%	2µM*	2µM*	-12%	5
CCCCc1ccc(-c2nn[nH]n2)nc1	?	/	/	/	/	-81*
Cc1cc(C)c2cc(C#N)c(NCCCN)nc2c1	0	/	/	/	/	0
COc1ccc(CN(C(=O)Cn2nnc(-c3ccc(C)o3)n2)C(C(=O)NCC2CCCO2)c2ccco2)cc1 (stereo unspecified)	-3	-29%	5µM*	7.1µM*	5%	-10
CCCc1ccc2oc(C(=O)N(Cc3nccn3C)C(C)C)c(C)c2c1	/	/	11µM*	-3%	-4%	-3
